High-throughput results deposited in PubChem by National Center for Advancing Translational Sciences (NCATS).
This is a sample that favours compounds with a hit; in the whole collection about 0.92% have one here.
Giardia killer – Small Molecules that selectively kill Giardia lamblia: qHTS; Giardia lamblia trophozoite viability; activity change, % at 7.66 µM, hits read low; hit rate 0.15% among 340,000; AID 540267, 2011; in the data active = activity change below about -80%; inconclusive = between about -30% and that limit;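 also: parasites exposed to compound for two days anaerobically before the ATP read; % is scaled to controls: 0 for no effect and ±100 for the full control effect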
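Luminescent ATP signal served as the viability read-out, measured 15-30 min after adding ATP detection reagent to trophozoites that had been incubated with compounds for 48 hrs at 37 deg C anaerobically at 100 cells/well.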
GALK inh – qHTS Assay for Inhibitors of Human Galactokinase (GALK); Potency, µM (series often up to 57.5 µM), for inactives: top-dose activity change, negative = inhibition, most hits filed as inhibitors; Purified GALK, Kinase-Glo residual ATP luminescence; P51570; hit rate 0.007% among 270,000; also: potency is read from the fitted curve at half-maximal effect; % is scaled to controls: 0 for no effect and ±100 for the full control effect
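Human GALK (5 nM) with 35 uM ATP and 100 uM galactose in 20 mM HEPES pH 8.0, 5 mM MgCl2, 60 mM NaCl, 1 mM DTT, 0.01% BSA. After 1 h at room temperature, leftover ATP was read by Kinase-Glo Plus luminescence.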
uPA surface inh – qHTS for Inhibitors of Cell Surface uPA Generation. cell surface uPA generation assay, qHTS. Potency, µM (titrated, usually from 38.3 µM), for inactives: at the highest dose activity change, negative = inhibition, hits mostly inhibitors. hit rate 0.31% among 330,000. AID 540303, 2011; active = well fitted inhibition curve with a large enough effect; inconclusive = small, poorly fitted or top-dose-only effect; inactive = no such curve, though single readings can be large or run the other way; tested in mouse RAW 264.7 cells; also: potency is read from the fitted curve at half-maximal effect; % is scaled to controls: 0 for no effect and ±100 for the full control effect; nearly all actives have a fitted effect of over 55% in size
FBPA coupling cs – qHTS Assay for Inhibitors of Fructose-1,6-bisphosphate Aldolase from Giardia Lamblia: Coupling assay counterscreen; activity change, negative = inhibition, % at 58.2 µM, hits read low; coupling enzyme system counterscreen, AmpLite Red fluorescence; hit rate 0.67% among 290,000; AID 2472, 2010; in the data active = activity change below about -30%; also: % is scaled to controls: 0 for no effect and ±100 for the full control effect
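Coupling enzymes only (glyceraldehyde-3-phosphate) + compound, at 57.5 uM final, 10 min RT; add substrate/coupling/AmpLite Red mix, 20 min RT; fluorescence ex 525/em 598 nm. Actives flag coupling-system interference.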
miR-21 act – qHTS Assay for Modulators of miRNAs and/orActivators of miR-21; Potency, µM (doses to about 38.3 µM), inactives show at the top dose activity change, positive = activation, usual class: activators; HeLa miR-21 FLuc reporter, luciferase, 48 h; 340,000 tested, under 10 active;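 also: % of control where 0% means no effect; miR-21 action dims this reporter so a rising signal means less miR-21 action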
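HeLa miR-21-FLuc reporter line, endogenous miR-21; 2000 cells/well in DMEM/10% FBS; compound titration up to ~40uM final, 48 h, 37 degree Celsius; luciferase detection reagent, 15 min lysis, CCD luminescence.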
B2AR arrestin – qHTS assay of beta-arrestin-biased ligands of beta2-adrenergic receptor; Beta-2 adrenergic receptor (Homo sapiens), P07550; beta-arrestin recruitment to beta2AR, cell-based reporter; Potency, µM (titrated, usually from 46.1 µM), without a hit: top-dose activation, actives largely listed as activators; hit rate 0.02% among 330,000;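 also: potency is read from the fitted curve at half-maximal effect; 0% = DMSO controls and full agonism = EC100 isoproterenol or metaproterenol; nearly all actives have a fitted effect of over 65% in size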
Target sequence (P07550 whole entry, looked up): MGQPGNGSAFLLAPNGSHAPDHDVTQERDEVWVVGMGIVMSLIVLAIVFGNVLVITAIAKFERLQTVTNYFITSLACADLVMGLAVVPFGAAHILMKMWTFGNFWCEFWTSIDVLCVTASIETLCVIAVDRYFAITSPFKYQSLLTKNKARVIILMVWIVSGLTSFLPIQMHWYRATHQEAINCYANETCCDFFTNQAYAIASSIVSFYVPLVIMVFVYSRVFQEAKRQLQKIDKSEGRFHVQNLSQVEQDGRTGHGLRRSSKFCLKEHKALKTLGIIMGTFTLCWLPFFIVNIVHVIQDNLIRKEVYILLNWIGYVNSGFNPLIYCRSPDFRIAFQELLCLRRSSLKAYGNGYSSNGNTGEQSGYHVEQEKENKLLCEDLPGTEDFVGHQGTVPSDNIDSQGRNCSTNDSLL
The depositor's hits bear a star; u = inconclusive; x = no result given; ! = not confirmed by another sample. Unless noted, calls follow the shape of the dose curve; as a rule, active = well fitted curve in the direction sought with a large enough effect; inconclusive = small, poorly fitted or top-dose-only effect, or another doubt; inactive = no such curve, though single readings can be large; an effect the other way counts as inactive or inconclusive.

SMILES	Giardia killer	GALK inh	uPA surface inh	FBPA coupling cs	miR-21 act	B2AR arrestin
O=c1oc2ccccc2c(Nc2ccccc2O)c1[N+](=O)[O-]	-16	-2%	-7%	0	-7%	-1%
O=Nc1ccc(O)c2ncccc12	-26	4%	u	-35*!	u	3%
COc1ccc(N2CCN(C(=O)CCn3nc(C)c(S(=O)(=O)N4CCCC4)c3C)CC2)cc1	x	x	x	x	-5%	x
O=[N+]([O-])c1ccc(/C=N/Nc2ccc3ccccc3c2)o1	u	2%	u	2	-24%	0%
CN(C)[C@H]1C(=O)C(C(=O)NCN2CCCC2)=C(O)[C@]2(O)C(=O)C3=C(O)c4c(O)cccc4[C@@](C)(O)[C@H]3C[C@@H]12	x	x	x	-36*	x	x
O=C(N/N=C\c1ccc([N+](=O)[O-])s1)C1COc2ccccc2O1 (stereo unspecified)	-85*	6%	u	0	1%	0%
O=C(Nc1ccc2c(c1)OCCO2)c1cccc(Br)c1	-4	9%	-6%	-7	-20%	0%
Cc1ccc2nc(NC(=O)CSc3nccn3Cc3ccc(F)cc3)sc2c1	x	x	x	x	0%	x
CCOc1cc(CNc2ccc(O)cc2)ccc1OCc1ccc(Cl)cc1Cl	14	-6%	1%	-52*	24%	4%
CN1C(=O)/C(=C/C=C2/CCCN2C)N(C)C1=S	-6	12%	-1%	-42*	-2%	0%
CCOc1ccc(NS(=O)(=O)c2ccc3c4c(cccc24)C(=O)N3)cc1	x	x	x	x	12%	x
COc1ccc(C2Nc3ccccc3C(=O)N2Cc2ccccc2)cc1COc1ccc([N+](=O)[O-])cc1 (stereo unspecified)	-3	x	x	x	x	x
O=C1/C(=N\S(=O)(=O)c2cccs2)C([n+]2ccccc2)=C([O-])c2ccccc21	-7	3%	-7%	-51*	4%	-1%
Cc1ccc(C(=O)Nc2ccc(-n3c(C)nc4ccccc4c3=O)cc2)cc1[N+](=O)[O-]	x	x	x	x	-5%	x
O=C1c2ccc3c4c(ccc(c24)C(=O)N1NC(=O)C(F)(F)F)CC3	-11	2%	7%	5	-6%	0%
Cc1ccc2nc(N/N=C\c3ccc([N+](=O)[O-])o3)nc(-c3ccccc3)c2c1	-99*	3%	-1%	5	4%	0%
CN1CCN(Cc2cc(COCc3ccccc3)c3cccnc3c2O)CC1	-12	3%	-12%	-3	15%	2.5µM*
O=c1c2ccccc2oc2ccc(NCCCn3ccnc3)cc12	-10	x	4.5µM*	-4	-16%	0%
COc1ccc(N2C(=O)[C@@H]3[C@H](C2=O)[C@H]2c4ccccc4C=CN2[C@@H]3C(=O)Nc2ccccc2)cc1	-5	-1%	0%	-27	-18%	-1%
O=C1c2ccccc2-c2nnc(-c3ccc(F)cc3)cc21	u	15%	-16%	-2	-35%	0%
O=C(Nc1ccc([N+](=O)[O-])cc1Cl)c1ccccc1O	-19	x	x	x	x	x
O=C(CN1CCN(Cc2ccc3c(c2)OCO3)CC1)Nc1ccc2c(c1)OCO2	4	-3%	0%	1	-4%	-1%
Cn1c(/N=C/c2c(O)ccc3ccccc23)nc2ccccc21	-6	0%	x	-79*	-38%	0%
CCOC(=O)OCC1OC(c2ccccc2)C=CC1Oc1ccc2oc(=O)cc(C)c2c1 (stereo unspecified)	x	x	x	5	x	x
CC(=O)C1=C(C)OC(N)=C(C#N)C1c1cccc2ccccc12 (stereo unspecified)	-2	4%	-3%	-34*	0%	-1%
SMILES	Giardia killer	GALK inh	uPA surface inh	FBPA coupling cs	miR-21 act	B2AR arrestin
CCCCn1c(NC(=O)c2ccco2)c(S(=O)(=O)c2ccc(C)cc2)c2nc3ccccc3nc21	0	x	1%	-25	2%	0%
COc1ccc2c(C#N)c3ccccn3c2c1	2	-1%	-2%	-37*	16%	0%
CCN1/C(=C/c2ccc3cc(C)ccc3[n+]2CC)Sc2cc(C)ccc21	9	10%	1µM*	5	15%	0%
CCN(CC)S(=O)(=O)c1ccc(N/N=C(\C)c2ccc(OC)cc2O)nc1	-10	0%	5.6µM*	-20	24%	u
CC1(OC(=O)C2CCCC2)C(=O)C=C2C=C(c3ccsc3)N(CCCCO)C=C2C1=O (stereo unspecified)	-1	4%	4%	-37*	1%	0%
Oc1cccc(/C=N/NC(=S)NCCN2CCOCC2)c1O	-2	9%	u	-34*	-11%	0%
CCOc1cc(CNc2ccc(N3CCCCC3)cc2)cc(Br)c1OCC(=O)NC(C)(C)C	8	4%	-3%	1	-12%	-1%
COc1ccc2c(Sc3ccc(C)cc3)c(C(=O)NCc3ccc(F)cc3)[nH]c2c1	x	x	x	x	-16%	x
CC(=O)NN1C(=O)c2ccc3c4c(ccc(c24)C1=O)C(=O)N(NC(C)=O)C3=O	1	0%	-26%	-32*	20%	0%
CCOc1cc(-c2ccc(OC(=O)c3ccccc3F)cc2)cc(=O)c2c(C)oc(C)c12	x	x	x	x	5%	x
Cc1c(CCC(=O)NCCc2ccccc2)c(=O)oc2c(C)c(O)ccc12	x	x	x	x	-1%	x
CCN1/C(=C/c2ccc3cc(C)ccc3[n+]2C)Sc2ccc3sccc3c21	5	1%	10µM*	2	u	-1%
Cc1ccc(Cn2ccsc2=NC(=O)CCl)cc1	-15	1%	2µM*	1	u	0%
O=S(=O)(Nc1cccc2cccnc12)c1ccccc1O	x	x	x	-37*	x	x
C=CCNC(=S)Nc1cccc2ccccc12	9	0%	-1%	-51*	-7%	0%
Cc1ccc(Cl)cc1-n1ncc2c(NCCC3=CCCCC3)ncnc21	x	x	x	x	20%	x
COC(=O)CSc1nc(-c2ccccc2)cc(-c2ccco2)c1C#N	-5	-1%	-4%	-32*	-10%	-1%
COc1ccc2[nH]c(-c3ccccc3)cc(=O)c2c1	x	x	x	-5	x	x
COC(=O)CCSc1nc2sc3c(c2c(=O)n1Cc1ccccc1)CCC(C(C)(C)C)C3 (stereo unspecified)	x	x	x	x	1%	x
COc1ccc(OC)c(CCNC(=O)CSc2ccsc2[N+](=O)[O-])c1	u	-3%	u	-2	2%	0%
